Experimental data as given in PubChem BioAssay AID1159580 (chemical genetic matrix, 2015).
Hit rate of the full screen: of about 5,500 compounds, about 2,000 (36%) were called active. About 18% were inconclusive and are not listed. No stated cut-off is given here; in the data, active means normalized growth mostly below about 0.91 (no sharp cut-off); inconclusive means no clear call, values can overlap the other calls; inactive means mostly above about 0.92. The list shows a part of the results.

Experiment: chemical genetic growth profiling, strain panel (AID 1159580);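 further: tested at 20 µM; growth read once vehicle control cultures reached saturation at 30 °C; 1 = growth at the plate median or of vehicle wells; lower values mean less growth of the strain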
Settings: growth OD
[1] = S. cerevisiae deletion strains, locus YAL013W, strain DEP1, active compounds read low
[2] = S. cerevisiae deletion strains, locus YBR229C, strain ROT2, active compounds read low
[3] = S. cerevisiae deletion strains, locus YDL101C, strain DUN1, active compounds read low
[4] = S. cerevisiae deletion strains, locus YDR150W, strain NUM1, active compounds read low
[5] = S. cerevisiae deletion strains, locus YEL061C, strain CIN8, active compounds read low
[6] = S. cerevisiae deletion strains, locus YGR078C, strain PAC10, active compounds read low
[7] = S. cerevisiae deletion strains, locus YHR030C, strain SLT2, active compounds read low
[8] = S. cerevisiae deletion strains, locus YHR087W, strain rtc3, active compounds read low
[9] = S. cerevisiae deletion strains, locus YJL187C, strain SWE1, active compounds read low
[10] = S. cerevisiae deletion strains, locus YJR043C, strain POL32, active compounds read low
[11] = S. cerevisiae deletion strains, locus YJR075W, strain HOC1, active compounds read low
[12] = S. cerevisiae deletion strains, locus YLR039C, strain RIC1, active compounds read low
[13] = S. cerevisiae deletion strains, locus YLR058C, strain SHM2 (second series), active compounds read low
[14] = S. cerevisiae deletion strains, locus YLR085C, strain ARP6, active compounds read low
[15] = S. cerevisiae deletion strains, locus YLR262C, strain YPT6, active compounds read low
[16] = S. cerevisiae deletion strains, locus YML094W, strain GIM5, active compounds read low
[17] = S. cerevisiae deletion strains, locus YMR219W, strain ESC1, active compounds read low
[18] = S. cerevisiae deletion strains, locus YMR263W, strain SAP30, active compounds read low
[19] = S. cerevisiae deletion strains, locus YNL153C, strain GIM3, active compounds read low
[20] = S. cerevisiae deletion strains, locus YNL298W, strain CLA4 (second series), active compounds read low
[21] = S. cerevisiae deletion strains, locus YNL322C, strain KRE1, active compounds read low
[22] = S. cerevisiae deletion strains, locus YNR030W, strain Alg12, active compounds read low
[23] = S. cerevisiae deletion strains, locus YPL055C, strain LGE1, active compounds read low
[24] = S. cerevisiae deletion strains, locus YPL241C, strain CIN2, active compounds read low
[25] = S. cerevisiae deletion strains, locus YPR135W, strain CTF4, active compounds read low
[26] = S. cerevisiae strains, strain wild type, active compounds read low
[27] = S. cerevisiae deletion strains, locus YDL134C, strain PPH21, active compounds read low
[28] = S. cerevisiae deletion strains, locus YKL190W, strain CNB1, active compounds read low

Measured: normalized growth

CC/C(=N/Oc1ccc(C(F)(F)F)cn1)c1ccc(-c2ccccc2F)cc1
inactive: [1] 1.01 | [2] 1.01 | [3] 0.995 | [4] 0.981 | [5] 0.992 | [6] 1.01 | [7] 1.12 | [8] 1.02 | [9] 0.999 | [10] 0.987 | [11] 0.991 | [12] 1.03 | [13] 0.999 | [14] 1.04 | [15] 1.03 | [16] 1.01 | [17] 1 | [18] 0.996 | [19] 1 | [20] 1.05 | [21] 0.986 | [22] 1.02 | S. cerevisiae deletion strains, locus YOL006C, strain TOP1, active compounds read low 1.06 | [23] 0.984 | [24] 1.01 | [25] 1.05 | [26] 1.02

COC(=O)c1ccc(C(=O)OC)nc1
inactive: [1] 1 | [2] 0.994 | [3] 0.977 | [4] 0.976 | [5] 0.999 | [6] 0.997 | [7] 0.982 | [8] 0.995 | [10] 1 | [11] 0.993 | [12] 0.973 | [13] 1 | [14] 1.01 | [15] 0.984 | [16] 0.942 | [17] 0.998 | [18] 1.02 | S. cerevisiae deletion strains, locus YNL128W, strain TEP1, active compounds read low 0.987 | [19] 1 | [20] 1 | [21] 0.992 | [22] 0.998 | [23] 0.991 | [24] 0.949 | [25] 0.967 | [26] 0.989

COC(=O)c1ccc(-c2ccccc2F)cc1
inactive: [1] 0.984 | [2] 0.982 | [3] 0.987 | [27] 0.974 | [4] 0.971 | [5] 0.927 | [6] 0.962 | [8] 0.968 | [9] 0.961 | [10] 0.94 | [11] 0.893 | [12] 0.796 | [13] 0.99 | [15] 0.929 | [16] 0.958 | [17] 0.991 | [18] 0.971 | [19] 0.968 | [20] 0.897 | [21] 0.999 | [22] 0.957 | [23] 0.917 | [24] 0.89 | [25] 0.786
active: [7] 0.681 | [28] 0.857 | [14] 0.696 | [26] 0.901

CN(C)c1ccc(/C=N\NC(=O)CCc2ccc(O)cc2)c(Cl)c1
inactive: [1] 1.01 | [2] 0.998 | [3] 1.05 | [27] 1.01 | [4] 1.01 | [5] 0.974 | [6] 1.02 | [7] 0.992 | [8] 0.995 | [10] 1.01 | [11] 1.01 | [28] 1.01 | [12] 0.951 | [13] 1.01 | [14] 0.999 | [15] 0.946 | [16] 0.974 | [17] 1.01 | [18] 1.02 | S. cerevisiae deletion strains, locus YMR307W, strain GAS1, active compounds read low 0.97 | [19] 1 | [20] 0.999 | [21] 1.01 | [22] 1.01 | [23] 0.985 | [24] 0.967 | [25] 1.01

CCOC(=O)CCc1cc(N=Cc2cc(Br)ccc2O)c(O)c(N=Cc2cc(Br)ccc2O)c1
active: S. cerevisiae deletion strains, locus YGR092W, strain DBF2, active compounds read low 0.371 | [7] 0.562 | S. cerevisiae deletion strains, locus YLR113W, strain HOG1, active compounds read low 0.65 | S. cerevisiae deletion strains, locus YPL256C, strain CLN2, active compounds read low 0.579
inactive: S. cerevisiae deletion strains, locus YAR019C, strain CDC15, active compounds read low 0.963 | S. cerevisiae deletion strains, locus YBL105C, strain PKC1, active compounds read low 0.959 | S. cerevisiae deletion strains, locus YBR135W, strain CKS1, active compounds read low 0.968 | S. cerevisiae deletion strains, locus YBR136W, strain MEC1, active compounds read low 0.966 | S. cerevisiae deletion strains, locus YBR160W, strain CDC28, active compounds read low 0.959 | S. cerevisiae deletion strains, locus YDL017W, strain CDC7, active compounds read low 0.962 | S. cerevisiae deletion strains, locus YDL028C, strain MPS1, active compounds read low 0.968 | [3] 0.967 | S. cerevisiae deletion strains, locus YDL108W, strain KIN28, active compounds read low 0.959 | S. cerevisiae deletion strains, locus YDL132W, strain cdc53, active compounds read low 0.961 | S. cerevisiae deletion strains, locus YDL214C, strain PRR2, active compounds read low 0.834 | S. cerevisiae deletion strains, locus YDR052C, strain DBF4, active compounds read low 0.953 | S. cerevisiae deletion strains, locus YDR054C, strain cdc34, active compounds read low 0.951 | S. cerevisiae deletion strains, locus YDR226W, strain ADK1, active compounds read low 0.979 | S. cerevisiae deletion strains, locus YDR477W, strain SNF1, active compounds read low 0.805 | S. cerevisiae deletion strains, locus YER123W, strain YCK3, active compounds read low 0.66 | S. cerevisiae deletion strains, locus YER133W, strain GLC7, active compounds read low 0.788 | S. cerevisiae deletion strains, locus YFL009W, strain cdc4, active compounds read low 0.962 | S. cerevisiae deletion strains, locus YFL029C, strain CAK1, active compounds read low 0.955 | S. cerevisiae deletion strains, locus YFR003C, strain YPI1, active compounds read low 0.961 | S. cerevisiae deletion strains, locus YFR019W, strain FAB1, active compounds read low 0.877 | S. cerevisiae deletion strains, locus YFR028C, strain CDC14, active compounds read low 0.974 | S. cerevisiae deletion strains, locus YGR040W, strain KSS1, active compounds read low 0.824 | S. cerevisiae deletion strains, locus YGR052W, strain FMP48, active compounds read low 0.768 | S. cerevisiae deletion strains, locus YHR079C, strain IRE1, active compounds read low 0.622 | S. cerevisiae deletion strains, locus YHR082C, strain KSP1, active compounds read low 0.843 | S. cerevisiae deletion strains, locus YHR205W, strain SCH9, active compounds read low 0.87 | S. cerevisiae deletion strains, locus YIL147C, strain SLN1, active compounds read low 0.962 | S. cerevisiae deletion strains, locus YJL095W, strain BCK1, active compounds read low 0.643 | S. cerevisiae deletion strains, locus YJL128C, strain PBS2, active compounds read low 0.942 | S. cerevisiae deletion strains, locus YJL157C, strain FAR1, active compounds read low 0.773 | S. cerevisiae deletion strains, locus YJR016C, strain ILV3, active compounds read low 0.968 | S. cerevisiae deletion strains, locus YJR066W, strain TOR1 (second series), active compounds read low 0.764 | S. cerevisiae deletion strains, locus YJR066W, strain TOR1, active compounds read low 0.727 | S. cerevisiae deletion strains, locus YKL048C, strain ELM1, active compounds read low 0.873 | S. cerevisiae deletion strains, locus YKL067W, strain YNK1, active compounds read low 0.823 | S. cerevisiae deletion strains, locus YKL101W, strain HSL1, active compounds read low 0.833 | S. cerevisiae deletion strains, locus YKL193C, strain SDS22, active compounds read low 0.965 | S. cerevisiae deletion strains, locus YKL203C, strain TOR2, active compounds read low 0.786 | S. cerevisiae deletion strains, locus YLR133W, strain CKI1, active compounds read low 0.804 | S. cerevisiae deletion strains, locus YLR403W, strain SFP1, active compounds read low 0.75 | S. cerevisiae deletion strains, locus YML070W, strain DAK1, active compounds read low 0.727 | S. cerevisiae deletion strains, locus YMR001C, strain CDC5, active compounds read low 0.961 | S. cerevisiae deletion strains, locus YMR205C, strain PFK2 (second series), active compounds read low 0.841 | S. cerevisiae deletion strains, locus YMR277W, strain FCP1, active compounds read low 0.971 | S. cerevisiae deletion strains, locus YNL006W, strain LST8, active compounds read low 0.976 | S. cerevisiae deletion strains, locus YNL020C, strain ARK1, active compounds read low 0.79 | S. cerevisiae deletion strains, locus YNL161W, strain CBK1, active compounds read low 0.959 | S. cerevisiae deletion strains, locus YNL183C, strain NPR1, active compounds read low 0.754 | S. cerevisiae deletion strains, locus YNL207W, strain RIO2, active compounds read low 0.957 | S. cerevisiae deletion strains, locus YNL222W, strain SSU72, active compounds read low 0.975 | S. cerevisiae deletion strains, locus YNL307C, strain MCK1 (second series), active compounds read low 0.76 | S. cerevisiae deletion strains, locus YOL078W, strain AVO1, active compounds read low 0.965 | S. cerevisiae deletion strains, locus YOL136C, strain PFK27, active compounds read low 0.679 | S. cerevisiae deletion strains, locus YOR061W, strain CKA2, active compounds read low 0.809 | S. cerevisiae deletion strains, locus YOR119C, strain RIO1, active compounds read low 0.84 | S. cerevisiae deletion strains, locus YOR231W, strain MKK1, active compounds read low 0.657 | S. cerevisiae deletion strains, locus YOR329C, strain SCD5, active compounds read low 0.961 | S. cerevisiae deletion strains, locus YPL031C, strain PHO85, active compounds read low 0.8 | S. cerevisiae deletion strains, locus YPL153C, strain RAD53, active compounds read low 0.784 | S. cerevisiae deletion strains, locus YPL204W, strain HRR25, active compounds read low 0.754 | S. cerevisiae deletion strains, locus YPL209C, strain IPL1, active compounds read low 0.964 | S. cerevisiae deletion strains, locus YPR025C, strain CCL1, active compounds read low 0.954 | S. cerevisiae deletion strains, locus YPR106W, strain ISR1, active compounds read low 0.98 | S. cerevisiae deletion strains, locus YPR111W, strain DBF20, active compounds read low 0.958 | S. cerevisiae deletion strains, strain NNK1, active compounds read low 0.964 | S. cerevisiae deletion strains, strain TSCII, active compounds read low 0.96

CCOC(=O)CCc1cc(N=Cc2cc(Cl)cc(Cl)c2O)c(O)c(N=Cc2cc(Cl)cc(Cl)c2O)c1
active: [1] 0.257 | [2] 0.225 | [3] 0.48 | [4] 0.328 | [5] 0.254 | [6] 0.14 | [7] 0.126 | [8] 0.0846 | [9] 0.204 | [10] 0.403 | [11] 0.245 | [28] 0.537 | [12] 0.164 | [13] 0.598 | [14] 0.14 | [15] 0.156 | [16] 0.243 | [17] 0.278 | [18] 0.354 | [19] 0.454 | [20] 0.411 | [21] 0.935 | [22] 0.63 | [23] 0.212 | [24] 0.476 | [25] 0.558 | [26] 0.555
